An excerpt weighted towards active compounds, which were near 0.2% of everything screened.
Bim-Bcl-XL: inhibitors of Bim-Bcl-XL binding, primary screen, biochemical, multiplexed, bead flow cytometry, human Bcl-XL; Bcl-2-like protein 1 (Homo sapiens), Q07817; Bim peptide-Bcl-XL binding, fluorescence; inhibition, % at 10 µM; 190,000 compounds, 0.04% hits; AID 1007, 2008
Target sequence (Q07817 whole entry, looked up): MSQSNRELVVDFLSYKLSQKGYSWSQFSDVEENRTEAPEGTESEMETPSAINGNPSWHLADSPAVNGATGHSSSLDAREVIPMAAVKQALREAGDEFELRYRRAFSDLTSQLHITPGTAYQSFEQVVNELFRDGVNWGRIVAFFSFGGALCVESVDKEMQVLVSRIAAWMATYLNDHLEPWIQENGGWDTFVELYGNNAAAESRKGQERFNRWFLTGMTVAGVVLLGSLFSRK
Bcl-B Bim block: inhibitors of Bim-Bcl-B binding, primary screen, biochemical, multiplexed, human Bcl-2 family; 190,000 compounds, 0.073% hits; Bcl-2-like protein 10 (Homo sapiens), Q9HD36; inhibition, % at 10 µM; bead-based flow cytometry, Bim peptide-Bcl-B binding; AID 951, 2007
Bim-Bcl-W: inhibitors of Bim binding to Bcl-W, primary screen, biochemical, multiplexed, bead-based flow cytometry; 190,000 compounds, 0.02% hits; inhibition, % at 10 µM; Bim peptide-Bcl-W binding; Bcl-2-like protein 2 (Homo sapiens), Q92843;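 note: higher means less fluorescent Bim peptide bound to Bcl-W beads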
Bim-Bcl-2: inhibitors of Bim-Bcl-2 binding, primary screen, biochemical, multiplexed, human Bcl-2 family | Apoptosis regulator Bcl-2 (Homo sapiens), P10415 | Bead-based flow cytometry, Bim peptide-Bcl-2 binding | inhibition, % at 10 µM | 190,000 compounds, 0.06% hits | AID 950, 2007; in the data active = inhibition above about 40%
Target sequence (P10415 whole entry, looked up): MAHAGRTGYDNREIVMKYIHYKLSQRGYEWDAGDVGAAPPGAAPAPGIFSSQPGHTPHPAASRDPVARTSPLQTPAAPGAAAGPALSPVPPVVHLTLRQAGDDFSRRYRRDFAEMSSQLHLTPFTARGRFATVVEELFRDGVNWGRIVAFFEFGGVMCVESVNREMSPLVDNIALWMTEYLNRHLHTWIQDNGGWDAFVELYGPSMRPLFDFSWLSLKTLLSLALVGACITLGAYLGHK
Bim-Bfl-1: inhibitors of Bim binding to Bfl-1, primary screen, biochemical, multiplexed, bead-based flow cytometry. Bcl-2-related protein A1 (Homo sapiens), Q16548. Bim-Bfl-1 binding inhibition. inhibition, % at 10 µM. 190,000 compounds, 0.12% hits. AID 1008, 2008
Target sequence (Q16548 whole entry, looked up): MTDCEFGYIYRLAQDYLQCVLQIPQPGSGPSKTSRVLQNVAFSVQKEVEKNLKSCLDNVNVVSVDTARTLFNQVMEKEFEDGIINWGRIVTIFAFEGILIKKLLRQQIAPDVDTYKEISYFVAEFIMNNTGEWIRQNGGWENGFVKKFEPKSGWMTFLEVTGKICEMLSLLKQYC
Bim-Bcl-XL DR: Bim-Bcl-XL interaction inhibitors, hit retest, confirmation, biochemical, dose response, multiplexed, HTS hits | bead-based flow cytometry, Bim-Bcl-XL binding | shares compounds with Bim-Bfl-1 | inhibition of binding at 100 µM | 40 tested, under 10 active; call rule not given here
Each line names hits and unclear results; the compound was inactive in the other large screens (follow-up assays come after a bar, where shown). Cut-off read from the data, not from the text of the source, unless noted: active = inhibition above about 40%.

COc1ccc2c(c1O)-c1ccccc1CCN(C)C2	none
Cc1ccc(/C=N/NC(=O)CSc2nnc(-c3ccccc3)n2-c2ccc(Cl)cc2)o1	none
CCN1C(=O)/C(=C/C=C2\C=CN(CC)c3ccccc32)SC1=S	Bim-Bfl-1 50
COc1cc(C2Nc3cccc4cccc(c34)N2)ccc1OC(C)=O	Bim-Bfl-1 43
COc1ccc(C(CCO)NC(=O)c2cccs2)cc1OC (stereo unspecified)	none
CCCN1C(=O)/C(=C\C=C2/Sc3ccccc3N2CC)SC1=S	none
Cc1cc(-c2cc(-c3ccc(Cl)cc3)nc(N)c2C#N)co1	Bim-Bfl-1 40 | Bim-Bcl-XL DR inactive
CN(c1ccccc1)c1ccc(/C=N/N2CCOCC2)cc1	none
CCn1c(C)nc2cc(C(=O)N/N=C/c3cccc(OC)c3O)ccc21	none
O=C(OCc1cnc(Cl)s1)c1ccccc1Cl	none
COc1ccc2c3c(cccc13)C(=O)N(O)C2=O	none
CCN(CC)c1ccc(NC(=O)COc2ccccc2C)cc1S(=O)(=O)Nc1ccccc1OC	none | Bim-Bcl-XL DR inactive
O=C1CCCC2(O)C1C(c1cccc(Br)c1)NC(=O)N2Cc1ccccc1 (stereo unspecified)	Bim-Bcl-XL 49
Cc1ccc(C)c(/C=C/C(=O)c2ccccc(=O)c2O)c1	Bim-Bfl-1 41
O=C(c1ccccc1)c1ccc2nc(-c3ccco3)c(-c3ccco3)nc2c1	Bim-Bfl-1 47
Cc1ccc(C=NNC(=O)CSc2nnc(-c3ccc(Cl)cc3)n2-c2ccccc2)o1	none (no result: Bim-Bcl-XL, Bcl-B Bim block, Bim-Bcl-W, Bim-Bcl-2, Bim-Bfl-1) | Bim-Bcl-XL DR inactive
O=[N+]([O-])c1ccc(N2CCN(CCOCCO)CC2)c([N+](=O)[O-])c1	none
CN(CCO)c1cc(Sc2nc3ccccc3s2)c2nonc2c1[N+](=O)[O-]	Bim-Bfl-1 50 | Bim-Bcl-XL DR inactive
COc1ccc2[nH]c(=O)c(CN(Cc3cccs3)C(=S)Nc3ccccc3)cc2c1	none
CN1CCc2cccc3c2[C@@H]1Cc1ccc(O)c(O)c1-3	Bim-Bcl-W 51, Bim-Bcl-2 40, Bim-Bfl-1 40
COC(=O)CS(=O)(=O)c1ccsc1C(=O)Nc1ccc(F)c(F)c1	none
O=C(CNC(=O)c1ccco1)NCC(=O)OCc1ccccc1Br	Bim-Bcl-2 89 (no result: Bcl-B Bim block, Bim-Bfl-1)
CCOC(=O)C1=C(CC)Nc2ccccc2N=C1NC(=O)c1ccc(S(=O)(=O)N(C)C)cc1	none
COc1cccc(NC(=O)CSC(N)=O)c1	none
CCC1=NNc2cccc3c(OC)ccc1c23	Bim-Bcl-XL 75, Bcl-B Bim block 100, Bim-Bcl-W 66, Bim-Bcl-2 64, Bim-Bfl-1 56
CCN(CC)C(=O)COC(=O)c1cc(-c2ccco2)nc2ccccc12	Bim-Bfl-1 45 | Bim-Bcl-XL DR inactive
COc1ccc(NC(=O)Cc2c(SC)c3ccccc3n2Cc2ccccc2)cc1	none
CCN(CC)c1ccc(NC(=O)c2ccccc2Br)cc1S(=O)(=O)Nc1ccccc1OC	none | Bim-Bcl-XL DR inactive
O=c1o[nH]c(-c2ccccc2)c1C1=NCCCCC1	none
O=C(/C=C/c1ccc(-c2ccccc2[N+](=O)[O-])o1)c1ccccc1	none | Bim-Bcl-XL DR inactive
CCN(CC)c1ccc(NC(=O)c2ccccc2F)cc1S(=O)(=O)Nc1ccccc1OC	none | Bim-Bcl-XL DR inactive
O=C(O)C1CN(C(=O)c2cccc(Br)c2)C1	none
COC(=O)c1ccc(C2Nc3cccc4cccc(c34)N2)cc1	none
COc1ccc(N2CCN(C(=O)c3cc(=O)[nH]c4ccccc34)CC2)cc1	Bcl-B Bim block 74, Bim-Bcl-2 80, Bim-Bfl-1 58
COc1ccc(CN(C)CC(=O)Nc2sc3c(c2C#N)CCC3)c(OC)c1	none
Cc1ccc(C(=O)N/N=C2/NC(=O)CC(C(=O)Nc3ccccc3)S2)cc1 (stereo unspecified)	Bim-Bcl-XL 40
Nc1ccc(N2CCN(CCCCN3C(=O)C4CCCN4C3=O)CC2)cc1 (stereo unspecified)	Bcl-B Bim block 63
O=C(OCc1cnc(Cl)s1)c1cccc(Cl)c1Cl	Bcl-B Bim block 70, Bim-Bcl-2 76, Bim-Bfl-1 51
CC1(C)C/C(=N\NC(=S)Nc2ccccc2F)c2cc(O)ccc2O1	none
CCn1c(C)nc2cc(C(=O)N/N=C/c3ccc(O)c(O)c3O)ccc21	Bim-Bfl-1 52
Cc1ccc(-c2cc(-c3ccc(F)cc3)c(C#N)c(N)n2)o1	none | Bim-Bcl-XL DR inactive
CCOc1ccccc1NC(=O)N1CCCC(c2nc(-c3ccc(C)o3)no2)C1 (stereo unspecified)	none
COC(=O)c1ccc(C(=O)OC)c(NC(=O)CSc2cccc[n+]2[O-])c1	none
OC1(c2ccc(F)cc2)CCN(Cc2nnnn2Cc2cccs2)CC1	none
O=C(/C=C/c1ccccc1Cl)c1ccccc(=O)c1O	Bim-Bcl-2 42, Bim-Bfl-1 54
CCOC(=O)C1(CCOC)CCN(C(C)CCc2ccc(OC)cc2)CC1 (stereo unspecified)	none
CCn1cc(C(=O)NCc2ccc3c(c2)OCO3)c(=O)c2cc(F)c(N3CCN(C(=O)c4ccco4)CC3)cc21	none
Cc1cc2n(c1)CCn1c(C)ccc1-2	Bcl-B Bim block 40
Cc1ccc2nc(N3CCOCC3)c3nncn3c2c1	none
Cc1ccc(-c2cc(-c3ccc(Cl)cc3)c(C#N)c(N)n2)o1	none
COc1ccc(-c2noc(COc3ccc4c(c3)OCO4)n2)cc1OC	Bim-Bcl-2 85 (no result: Bcl-B Bim block, Bim-Bfl-1)
O=C(NCc1ccco1)C1CC2CCC1C2 (stereo unspecified)	Bim-Bcl-XL 47
COc1c(F)c(F)c(C(=O)Nc2ccccc2N2CCN(C(C)=O)CC2)c(F)c1F	none
CCN(CC)S(=O)(=O)c1cccc(C(=O)N/N=C/c2ccc(O)c(O)c2O)c1	Bim-Bcl-XL 54, Bcl-B Bim block 43
O=C(NC1CCCC1)c1ccc2nc(-c3ccco3)c(-c3ccco3)nc2c1	none
CCOC(=O)C1=C(CC)Nc2ccccc2N=C1NC(=O)c1ccc(S(=O)(=O)N2CCOCC2)cc1	Bcl-B Bim block 75, Bim-Bcl-2 78, Bim-Bfl-1 57
Cc1ccc(-c2cc(-c3ccc(C)o3)nc(N)c2C#N)cc1	Bim-Bcl-2 85 (no result: Bcl-B Bim block, Bim-Bfl-1) | Bim-Bcl-XL DR inactive
Cc1ccc(/C=C/C(=O)c2ccccc(=O)c2O)c(C)c1	none
Cc1cnnn1-c1ccc(C(=O)CCl)cc1	Bim-Bcl-W 60, Bim-Bfl-1 60
O=C(NCCc1ccccc1)c1ccc2nc(-c3ccco3)c(-c3ccco3)nc2c1	Bim-Bfl-1 45
Cc1ccc(-c2cc(-c3ccc4c(c3)OCO4)c(C#N)c(N)n2)o1	none
S=c1[nH]cc(-c2ccccc2)n1-c1ccccc1	none | Bim-Bcl-XL DR inactive
CCOC(=O)CCCNC(=O)c1cncc(O)c1	Bcl-B Bim block 68, Bim-Bcl-2 72, Bim-Bfl-1 46

High-throughput results: PubChem, NMMLSC
